# Shown are actives, neighbours in structure and some others; about 2.2% of the full set was active somewhere.
# Mito fusion act = inhibitors of mitochondrial division or activators of mitochondrial fusion. AID 485298. Potency, µM (doses to about 46.1 µM), for inactives: top-dose growth rescue (activation), most hits filed as activators. S. cerevisiae fusion-defective mutant growth rescue, CellTiterGlo 48 h. 320,000 compounds, 0.23% hits; further: % of control where 0% means no effect; nearly all actives have a fitted effect of over 45% in size
#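 Read-out: ATP-based luminescence (CellTiterGlo, 10 min ambient) reporting growth of fusion-defective ts yeast after 48 hours at 37C on glycerol/ethanol YPEG medium in the presence of compound.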
# Abeta yeast res = compounds reversing amyloid beta toxicity in yeast | yeast expressing A-beta42, growth rescue, OD600, 48 h; response scale: 0% DMSO, 100% iron-clioquinol control | 410,000 compounds, 0.063% hits | Potency, µM (series often up to 46.1 µM), most hits filed as activators; further: nearly all actives have a fitted effect of over 55% in size
#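 Yeast growth medium received pinned compounds, then yeast cells expressing toxic A-beta were added; plates incubated at 30 C for 48 hr. Growth read as absorbance at 600 nm, normalized to DMSO and equimolar FeCl3 plus clioquinol controls.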
# TDP-43 yeast inh = rescues yeast growth from TDP-43 toxicity; Potency, µM (series often up to 46.1 µM), for the others: at the top dose growth rescue (activation), hits mostly activators; TDP-43 expressing yeast growth rescue, BacTiter-Glo, 24 h; AID 652104; 410,000 compounds, 1.8% hits; further: % of control where 0% means no effect; nearly all actives have a fitted effect of over 50% in size
#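 Yeast cells expressing TDP-43 under galactose induction are exposed to compounds for 24 hr at 30 deg C. BacTiter-Glo luminescence measures growth, so protective compounds score as activators.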
# aSyn rescue = inhibitors of alpha-synuclein toxicity in yeast; Potency, µM (titrated, usually from 46.1 µM), inactives show at the top dose growth rescue (activation), actives largely listed as activators; AID 652106; 370,000 compounds, 0.14% hits; Yeast expressing alpha-synuclein, growth rescue, BacTiter-Glo, 24 h; further: % of control where 0% means no effect; nearly all actives have a fitted effect of over 65% in size
#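 Rescue of yeast growth: cells expressing toxic alpha-synuclein, induced in galactose at OD600 0.02, incubated with compound 24 h at 30 C. ATP luminescence quantified growth; inhibitors of toxicity appear as activators.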
# FUS yeast rescue = suppressors of FUS proteinopathy in yeast. S. cerevisiae FUS-expressing, growth rescue, OD600, 24 h. Potency, µM (top dose mostly 76.6 µM), most hits filed as activators. 390,000 compounds, 0.24% hits;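 further: plate controls were DMSO vehicle for no effect and reference control for full effect; nearly all actives have a fitted effect of over 55% in size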
#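 Read-out: OD at 600 nm after 24hr at 30C, reporting rescue of FUS-induced yeast toxicity. Cells at OD 0.005 in galactose (2%) minimal medium; compounds tested in a dilution series; CP55940 titration from 92uM final as control.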
# * = called active by the depositor; i = inactive; ? = inconclusive; . = not tested or not shown; [ ] = dose if it differs, or a comment. The call rests on the fitted dose curve; in most records, active means well fitted curve in the direction sought with a large enough effect; inconclusive means small, poorly fitted or top-dose-only effect, or another doubt; inactive means no such curve, though single readings can be large; an effect the other way counts as inactive or inconclusive. Potency means the concentration at half of the fitted maximal effect.
SMILES,Mito fusion act,Abeta yeast res,TDP-43 yeast inh,aSyn rescue,FUS yeast rescue
O=c1oc2ccc(Br)cc2cc1-c1nc2ccccc2o1,1%,i,-13%,0%,i
CCC[C@H]1[C@@H](OC(=O)NCc2cccs2)CC[C@@]23CCCN2C(=O)CCC[C@@H]13,.,.,.,.,i
O=C(CSc1nccn1-c1ccc(Cl)cc1)Nc1cccc2ccccc12,.,i,11µM*,.,i
O=c1cc(CSc2ccc(Cl)cc2)nc(-c2ccccn2)[nH]1,-29%,?,?,10µM*,i
CCOC(=O)c1c(NC(=O)c2cc(-c3cccc(Cl)c3)on2)sc(C(C)=O)c1C,.,i,2%,.,i
CC(NS(=O)(=O)c1ccccc1[N+](=O)[O-])c1ccccn1 (stereo not given),.,.,.,1%,.
COc1cc(C(=O)NCc2nnnn2-c2ccc(C)c(C)c2)cc(OC)c1OC,.,i,9%,.,i
O=C(c1ccco1)N1CCN(c2ccc([N+](=O)[O-])cc2Cl)CC1,-3%,i,14µM*,2%,i
Cc1ccc(NC(=O)c2nnn(CC(=O)Nc3ccc4c(c3)OCO4)c2N)cc1C,-6%,i,1%,13%,i
CCCNc1nc(Nc2ccc([N+](=O)[O-])cc2)nc(N2CCOCC2)n1,.,.,.,-3%,.
COc1cc2ccccc2cc1-c1nnc(COc2ccccc2)o1,10µM*,i,25%,6%,i
O=C(C1CCCC1)N1CCC(CO)(Cc2ccccc2Cl)CC1,6%,?,20µM*,14%,i
Cc1ccc(-n2c(SCC(=O)Nc3ccc4c(c3)OCO4)nc3c([nH]c4ccccc43)c2=O)cc1,.,i,26%,.,i
COC(=O)C1=CC(C(=O)c2cccs2)=NN(c2ccc(OC)cc2)C1C(=O)OC (stereo not given),18µM*,i,-5%,5%,i
CCOc1nc(S(=O)(=O)c2ccc(C)cc2)c(Cl)s1,1%,i,3%,1%,i
COc1ccc(N2CCN(C(=O)COc3cccc4ccccc34)CC2)cc1,6%,i,13µM*,15%,.
O=C(Nc1nc(-c2ccccn2)cs1)c1cc(Cl)ccc1[N+](=O)[O-],-6%,13µM*,?,?,i
C=CCN(C)CC#CCCCCl,.,.,.,.,i
CCc1ccc(N2CCn3c2nc2c3c(=O)n(C/C=C/c3ccccc3)c(=O)n2C)cc1,.,i,15%,.,i
Cc1nc2nc(SCc3c(F)cccc3Cl)nn2c(C)c1Cc1ccccc1,.,i,29%,.,i
Cc1ccc(S(=O)(=O)N2C(N)=C(C(=O)NCc3ccc(Br)cc3)C(c3ccc(Cl)cc3)C2C(=O)c2ccccc2)cc1 (stereo not given),.,.,.,.,i
Cc1ccc(-c2c(C(=O)N3CCN(c4cccc(C)c4)C(C)C3)oc(=O)c3ccccc23)cc1 (stereo not given),.,i,14µM*,.,i
COc1ccccc1CNC(=O)COc1ccc(C)cc1,-5%,i,11µM*,23%,i
CCNc1nc(C#N)nc(Nc2ccccc2)n1,.,.,.,9%,.
Clc1ccc(Cn2c(/C=C/c3ccco3)nc3ccccc32)cc1,?,i,-3%,5%,i
SMILES,Mito fusion act,Abeta yeast res,TDP-43 yeast inh,aSyn rescue,FUS yeast rescue
O=[N+]([O-])c1cc(Br)c(Nc2ccccc2)c([N+](=O)[O-])c1,-75%,i,3.5µM*,6%,i
COc1ccc(-n2nnnc2SCC(=O)NCCc2ccccc2)cc1OC,1%,i,-14%,-1%,i
Fc1ccc(-c2nc3ccc(Cl)cn3c2Cc2ccsc2)cc1,.,i,0%,-9%,i
CCOCCc1nn2c(=O)cc(COC(=O)c3ccccc3NC(=O)c3cccs3)nc2s1,.,i,18%,.,i
C/C(=N\Nc1ccccc1Cl)c1ccc(-n2ccnc2)cc1,-17%,i,7.1µM*,0%,i
Nc1ccc(-c2nc3ncccc3o2)c(Cl)c1,0%,i,-3%,14µM*,i

# High-throughput results from PubChem BioAssay.
